Calls of active or inactive are those of the source. How the source made its calls: active means hit-call score of the fitted dose curve at least 0.9, where 1 is the maximum; inactive means score below 0.9.

The text below walks through data of PubChem BioAssay (EPA / NIEHS).

A short description of the assay: ATG_SREBP_CIS: Attagene CIS-FACTORIAL HepG2 Assay for human Sterol Regulatory Element Binding (SREBP) (AID 2282962). Conditions: HepG2 Attagene cis-factorial SREBP reporter, mRNA; actives raise or lower the signal. How it is done: ATG_CIS is a cell-based, multiplexed-readout assay that uses HepG2, a human liver cell line, with measurements taken at 24 hours after chemical dosing in a 24-well plate.ATG_SREBP_CIS is one of 52 assay component(s) measured or calculated from the ATG_CIS assay. It is designed to make measurements of mRNA induction, a form of inducible reporter, as detected with fluorescence intensity signals by Reverse transcription polymerase chain reaction (RT-PCR) and Capillary electrophoresis technology.Data from the assay component ATG_SREBP_CIS was analyzed into 1 assay endpoint. This assay endpoint, ATG_SREBP_CIS, was analyzed with bidirectional fitting relative to DMSO as the negative control and baseline of activity. Using a type of inducible reporter, measures of mRNA for gain or loss-of-signal activity can be used to understand the reporter gene at the transcription factor-level as they relate to the gene SREBF1. Furthermore, this assay endpoint can be referred to as a primary readout, because this assay has produced multiple assay endpoints where this one serves a reporter gene function. To generalize the intended target to other relatable targets, this assay endpoint is annotated to the dna binding intended target family, where the subfamily is basic helix-loop-helix leucine zipper.
Human liver HepG2 cells are transiently transfected with multiple reporter transcription units (MRTUs) in 6-well plates using FuGene 6 reagent (Roche; 3 ml FuGene/1 mg DNA). The MRTU constructs are regulated by a cis-regulating element (promoter). […] A major difference between the CIS and TRANS system is that in CIS activities of endogenous TFs are measured, whereas the TRANS assay evaluates changes in activities of exogenous, chimeric NR-Gal4 proteins. […] At the end of 24 hour incubation, total RNA was isolated using TriZol reagent (Invitrogen). The isolated RNA is then reverse-transcribed using oligo(dT) primer and Mo-MLV reverse transcriptase (Invitrogen) with DNAse I (Ambion) treatment for 30 min. The one-tenth of the produced cDNA was amplified by PCR using Taq DNA polymerase (Invitrogen) and two reporter sequence-specific primers. The PCR products were fluorescently labeled by primer extension with 6-arboxyfluorescein (6-FAM) 5'-labeled reporter sequence-specific primer (2 min at 95 C, 20 s at 68 C and 10 min at 72 C) and these products were digested with 5U of HpaI (New England Biolabs) for 2h at 37 C. The fragments were purified using Qiaquick PCR columns (Qiagen), analyzed on an ABI 3130xL genetic analyzer (Applied Biosystems) with peak positions identified by using a set of X-rhodamine (ROX)-labeled MapMarker1000 molecular weight standards (BioVentures). The raw capillary electrophoresis data was processed using Attagraph software (Attagene).
Consider `CCCCNc1ccc(NCCCC)c2c1C(=O)c1ccccc1C2=O`, for which the molecule was called inactive. Usually AC50 stands for the midpoint of the concentration-response curve, whichever way the signal moves. As to `O=C1CCCCCCCCCCCCCCCO1`, the AC50 was 100 µM (active).

Take `OCCN(CCO)c1ccccc1`: the molecule was called inactive.

Take `CC(=O)OC1C2(C)CCC(C2)C1(C)C` (stereo not given): the outcome was inactive. The same measure, in the same setting: in the case of `CCCNC(=O)NS(=O)(=O)c1ccc(Cl)cc1` it was “inactive”. As to `CCCCCCCOC(=O)CCC`, the call was inactive.

Consider `O=C1C=CC(=O)O1`, for which the molecule was classed as inactive. For the molecule `SCCc1cnccn1`, the outcome was inactive.

For `N#CCc1ccc(Cl)cc1Cl`, the outcome was inactive. Turning to `CCCCC(CC)COCC1CO1` (stereo not given), the molecule was called inactive.

For the molecule `CCCc1ccc(OC)cc1`, the outcome was inactive. Consider `CC(=O)C=CC1C(C)=CCC(C)C1(C)C` (stereo not given), for which the outcome was inactive. Same read-out and setting: in the case of `CCC(CO)CO` it was “inactive”. On to `CCCCCCC(O)CO` (stereo not given), for which the result was inactive. Regarding `CC(=O)OC(C)C`, the result was inactive. With `CC(C)=CCCC(C)C=O` (stereo not given), the outcome was inactive.

Regarding `CC(=O)CC(N)=O`, the outcome was inactive. `Cc1ccc(C(C)c2ccc(C)c(C)c2)cc1C`: the AC50 is 147 µM (active). Turning to `CC(=O)c1ccc[nH]1`, the call was inactive.

As to `CC(C)(C)c1n[nH]c(=O)n(N)c1=O`, the molecule was classed as inactive. Take `CCCCCCCC/C=C\CCCCCCCC(=O)O`: the outcome was inactive. Regarding `Nc1ccc(Cl)cc1Cl`, the result was inactive. For the molecule `Cc1cc(=O)n(-c2ccccc2)n1C`, the molecule was classed as inactive. On the same count and under the same terms, to `CC=C1CC2C=CC1C2` (stereo not given) belongs “inactive”.

Take `CCOCC(=O)O`: the result was inactive. Same read-out and setting: to `O=S(=O)(O)c1cc(S(=O)(=O)O)c2ccc3c(S(=O)(=O)O)cc(S(=O)(=O)O)c4ccc1c2c43` belongs “inactive”; to `N#[N+]c1ccc2c(S(=O)(=O)[O-])cccc2c1O`, “inactive”. For the molecule `O=C(c1ccc(O)cc1)c1ccc(O)cc1O`, the AC50 was 100 µM (active). On to `CC(C)CCCCCOC(=O)CCS`, for which the outcome was inactive. On the same count and under the same terms, to `CCCCCCOc1cc(C)c(O)c(C)c1C` belongs “inactive”; to `CC(=O)OCC(=O)[C@@]12N=C(C)O[C@@H]1C[C@H]1[C@@H]3CCC4=CC(=O)C=C[C@]4(C)[C@H]3[C@@H](O)C[C@@]12C`, “inactive”; to `Nc1ccc2cc3ccccc3cc2c1`, “inactive”.

For `CCOC(=O)Cc1cccc2ccccc12`, the call was inactive. As for `C=C(C)c1cccc(C(C)(C)N=C=O)c1`, the call was inactive.

As for `CC(C)(C)c1ccc(-c2ccc(C(C)(C)C)cc2)cc1`, the molecule was classed as inactive. Still for that read-out and setting: to `Nc1ccc(N=Nc2ccccc2)c(N)n1` belongs “inactive”; to `COC=O`, “inactive”; to `C=C(C)[C@H]1CC=C(C)CC1`, “inactive”.

As to `O=S(=O)(O)c1ccc2cc(O)c(S(=O)(=O)O)cc2c1`, the molecule was classed as inactive.

For `CCC(C)OC(=O)c1ccc(O)cc1` (stereo not given), the molecule was called inactive.
